Test results taken from the OligoGym collection.
Note: reference of the scale not given here.

Each sequence was assayed against TNK1 (assay: pooled miR-30 sensor sort-seq; sequence = guide strand). Details: shRNA.
Work on TTTGAAGGTGCGACCATTCTGG yielded a sensor-assay potency score (higher = more potent) of 0.416.
For TAGTGGGCAGACTAGATCCTTC, the sensor-assay potency score (higher = more potent) was -0.841.
With TAGACTTAGGCCCAGAACGTAG the sensor-assay potency score (higher = more potent) was -0.86.
TCTCATAATCCATACTACCAGC was tested, and the sensor-assay potency score (higher = more potent) was -1.03.
With TATAGCAGCTCTTTTCTTCCAA the sensor-assay potency score (higher = more potent) was 0.014.

These sequences were tested against TNKS2 in the same assay as above. Details: shRNA.
For TTTTGATTCGAGTAACATCAGC, the sensor-assay potency score (higher = more potent) was -1.09.
Sequence TTTAATTGCAGCTTCATGGAGA has a sensor-assay potency score (higher = more potent) of 0.599.
Work on TATACTTTATTAGTAGAGCTGC yielded a sensor-assay potency score (higher = more potent) of 0.192.
TTATGCTAAAATCTACTCCTGG showed a sensor-assay potency score (higher = more potent) of 0.0124.
TTCCACTTGAACTAACTACTGA was tested, and the sensor-assay potency score (higher = more potent) was 0.487.
TAAATTTCCATAAATCAGCTAC was tested, and the sensor-assay potency score (higher = more potent) was 0.246.
Sequence TTTCTTGTTACAAACCTTCTGA has a sensor-assay potency score (higher = more potent) of 0.0757.
TTACAGTTTCGACATCTCCAGC showed a sensor-assay potency score (higher = more potent) of -0.869.
TAGTTTCTTGTTACAAACCTTC showed a sensor-assay potency score (higher = more potent) of -0.305.
TTACTCTGTTATATCCTGCTGC showed a sensor-assay potency score (higher = more potent) of 0.643.

The sequences below were run against TNKS in the same assay as above. Details: shRNA.
Work on TTTCATTAACATTTGCTCCTTT yielded a sensor-assay potency score (higher = more potent) of 0.974.
In the case of TTTTGCTGAAGGATCTGCCAGG, the sensor-assay potency score (higher = more potent) is reported as -0.435.
For TTGCATGAACATCAGCACCATG, the sensor-assay potency score (higher = more potent) was -0.893.
For TTTAATAGCAGCTTCATGCAGA, the sensor-assay potency score (higher = more potent) was 0.637.
Sequence TTCTCGAATAGTACTTTGCATC has a sensor-assay potency score (higher = more potent) of -0.948.
For TACTCTACAACAGACACGCGGT, the sensor-assay potency score (higher = more potent) was -0.0381.
In the case of TTAGCTAAGTCTGCTTCTCTGG, the sensor-assay potency score (higher = more potent) is reported as -0.647.
For TAACTTTAGCTAAGTCTGCTTC, the sensor-assay potency score (higher = more potent) was -0.439.
TATAGGTGTACTCTCACTCAGA gave a sensor-assay potency score (higher = more potent) of -0.676.
ATGAACATCAGCACCATGCTGA was tested, and the sensor-assay potency score (higher = more potent) was 0.272.
With TGTTCTACAACATCCTTCCTTC the sensor-assay potency score (higher = more potent) was 0.712.

The sequences below were run against TNP2 in the same assay as above. Details: shRNA.
Work on TCTGTCTGCAACTCTGGCTGAA yielded a sensor-assay potency score (higher = more potent) of -0.415.
In the case of TGGACTAGTGTTGGGACTCTGG, the sensor-assay potency score (higher = more potent) is reported as -0.968.
With TTGGTTTTGTACACCTGCTGGA the sensor-assay potency score (higher = more potent) was 0.278.
Sequence TTTCTGTTCTTGGGGCAGCGGC has a sensor-assay potency score (higher = more potent) of -1.14.
Work on TACACCTGCTGGATCCTCTTGG yielded a sensor-assay potency score (higher = more potent) of 0.0749.
Work on AAGTTCTTTCTGTTCTTGGGGC yielded a sensor-assay potency score (higher = more potent) of -0.319.
TTCTTTCTGTTCTTGGGGCAGC was tested, and the sensor-assay potency score (higher = more potent) was -0.411.
TTTGGTGGTGGACTAGTGTTGG showed a sensor-assay potency score (higher = more potent) of -0.0566.
For TTGCCTTCCAAGTTCTTTCTGT, the sensor-assay potency score (higher = more potent) was 0.0693.
Sequence TTTTGTGGCGCTTTGGTGGTGG has a sensor-assay potency score (higher = more potent) of 0.492.
With TTGTACACCTGCTGGATCCTCT the sensor-assay potency score (higher = more potent) was -0.394.
With TGGTTTTGTACACCTGCTGGAT the sensor-assay potency score (higher = more potent) was -0.833.
